Compounds with a hit are over-represented: about 1.5% of the library has one in this group of screens.
NTR1 ag = agonists of human neurotensin receptor NTR1; P30989; actives 0.17% (n = 330,000); activation, % at 20 µM; NTR1-U2OS beta-arrestin-GFP spot imaging, agonist mode;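 active means activation at or above 40% of the spot to cytoplasm intensity ratio, with at least 20 cells analyzed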;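 further: 0% = DMSO without peptide and 100% = 100 nM NTR1 peptide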
Target sequence (P30989 whole entry, looked up): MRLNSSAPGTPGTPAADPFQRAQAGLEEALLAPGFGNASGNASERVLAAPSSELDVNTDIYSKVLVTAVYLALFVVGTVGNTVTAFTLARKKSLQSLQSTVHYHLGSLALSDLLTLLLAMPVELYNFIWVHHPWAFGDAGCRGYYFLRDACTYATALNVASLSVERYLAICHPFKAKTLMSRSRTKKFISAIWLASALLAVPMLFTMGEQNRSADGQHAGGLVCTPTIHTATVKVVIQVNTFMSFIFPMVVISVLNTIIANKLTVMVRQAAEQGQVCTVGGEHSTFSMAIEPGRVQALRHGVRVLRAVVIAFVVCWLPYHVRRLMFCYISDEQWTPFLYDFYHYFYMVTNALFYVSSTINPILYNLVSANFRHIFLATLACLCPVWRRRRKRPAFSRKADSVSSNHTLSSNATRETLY
ABHD5 PLIN5 PPI = inhibitors of human ABHD5-perilipin-5 interaction. Split G. princeps luciferase complementation, luminescence, 4 h. actives 0.78% (n = 360,000). AID 602281. inhibition, % at 4 µM. Q00G26+Q8WTS1;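 active means inhibition above the mean inhibition across every tested compound plus 3 SD, cut at about 22% in these data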;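 further: 0% = DMSO only wells and the 100% control is not disclosed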
NOD2 RIPK2 PPI = NOD2-RIPK2 protein interaction inhibition; CHO BLA complementation NOD2-RIPK2, CCF4 ratio; inhibition, % at 4.98 µM; O43353; AID 624267; actives 0.38% (n = 360,000); in the data active means inhibition above about 21%;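 further: 0% = vehicle only and 100% = reference blocker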
B2AR ag = human beta-2 adrenergic receptor agonism by FAP; response, % (test concentration not listed); P07550; actives 0.43% (n = 340,000); Am2.2-beta2AR cells, FAP receptor internalization, flow cytometry;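 active means response above a set limit, near 3 SD of response in nonfluorescent compounds, cut at about 42% in these data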
TLR4 MyD88 comp = TLR4-MyD88 interaction inhibition in cells | inhibition, % at 8.4 µM | HeLa CL3-4 TLR4/MyD88 BLA complementation, FRET ratio | actives 0.18% (n = 200,000) | O00206+Q99836; in the data active means inhibition above about 25%;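 further: 0% = vehicle and 100% = reference inhibitor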
TLR9-MyD88 block = blocks human TLR9 binding to MyD88. CHO BLA complementation TLR9-MyD88, CCF4 FRET ratio. inhibition, % at 4.98 µM. actives 0.21% (n = 340,000);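 active means inhibition above the mean over all tested compounds plus 3 SD, cut at about 21% in these data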;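 further: 0% = DMSO only wells and 100% = clavulanate BLA inhibitor control wells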
TLR9-MyD88 cf = TLR9-MyD88 interaction inhibition, confirmation | shares compounds with TLR9-MyD88 block | CHO TLR9/MyD88 BLA complementation, CCF4 FRET ratio | inhibition, % at 4.98 µM | actives 51% (n = 680) | AID 540250;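 active means mean inhibition across three repeats above about 21% taken from the earlier screen, limit read from the data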;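 further: blue over green emission ratio reports constitutive TLR9 MyD88 association via BLA complementation; 0% = DMSO vehicle wells and 100% = clavulanate BLA inhibitor wells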
BLA counter-1 = non-selective beta-lactamase inhibitors in TLR9-MyD88 counter-screen | CHO-BLA cells, CCF4 FRET ratio, BLA reporter | inhibition, % at 4.98 µM | shares compounds with TLR9-MyD88 block | actives 7% (n = 680);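 active means mean inhibition above a 50% cutoff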;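 further: counterscreen of TLR9-MyD88 hits on CMV-driven BLA in CHO-K1 cells; 0% = DMSO alone and 100% = clavulanate blocking BLA; higher means less blue over green ratio so more BLA blockade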
TLR9 CHO tox = CHO cell toxicity counter-screen for TLR9-MyD88 inhibitors. shares compounds with TLR9-MyD88 block. TLR9-MyD88 CHO cells cytotoxicity, luminescence. inhibition, % at 4.98 µM. actives 39% (n = 680). AID 588336; in the data active means inhibition above about 11%
ABHD5-PLIN5 conf = ABHD5-PLIN5 interaction inhibition, confirmed | shares compounds with ABHD5 PLIN5 PPI | biochemical ABHD5-PLIN5 interaction, luminescence | inhibition, % at 4 µM | actives 67% (n = 2,200) | AID 651612; in the data active means inhibition above about 23%;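 further: 0% = DMSO vehicle wells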
HNF4 split-luc = HNF4 split-luciferase signal hit, counter-screen; shares compounds with ABHD5 PLIN5 PPI; HNF4 dimerization, luminescence, biochemical; inhibition, % at 4 µM; actives 77% (n = 2,200); AID 651674;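 active means mean inhibition across replicate wells exceeding the computed hit threshold, cut at about 13% in these data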;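 further: light from luciferase halves that rejoin when HNF4 fusion proteins dimerize; 0% = DMSO only wells and the 100% control is not given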
NOD2 RIPK2 conf = confirmation of human NOD2-RIPK2 interaction inhibitors; shares compounds with NOD2 RIPK2 PPI; CHO cells, NOD2-RIPK2 BLA complementation, CCF4 FRET; inhibition, % at 4.98 µM; actives 70% (n = 1,200); AID 624370;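 active means mean inhibition across replicates above a set limit taken from the earlier primary screen, cut at about 21% in these data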;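 further: 0% = DMSO-only wells and the high end = clavulanate BLA-blocked wells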
BLA counter-2 = NOD2-RIPK2 counterscreen BLA reporter activity; shares compounds with NOD2 RIPK2 PPI; CHO BLA reporter, CCF4 FRET ratio; inhibition, % at 4.98 µM; actives 57% (n = 1,200); AID 624371;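 active means mean inhibition above the low-control mean inhibition plus three low-control SD, cut at about 11% in these data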;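 further: 0% = DMSO only wells and 100% = clavulanate high control wells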
The depositor's hits bear a star; x = no result shown.

SMILES	NTR1 ag	ABHD5 PLIN5 PPI	NOD2 RIPK2 PPI	B2AR ag	TLR4 MyD88 comp	TLR9-MyD88 block	TLR9-MyD88 cf	BLA counter-1	TLR9 CHO tox	others
C#CCn1cc(/C=N/NC(=O)COc2cccc3cccnc23)c2ccccc21	2	0	0	-3	-5	-9	x	x	x
C=CCn1c(C)c(C(C)=O)cc(NC(=O)c2ccccc2)c1=O	2	-1	-7	-15	-3	-8	x	x	x
CC(C)(C)NCC(=Cc1ccccc1)C(=O)c1ccccc1	x	41*	27*	10	x	-2	x	x	x	ABHD5-PLIN5 conf=69*;HNF4 split-luc=54*;NOD2 RIPK2 conf=24*;BLA counter-2=3
O=C(Nc1ccccc1)C1Cc2c(-c3ccc4c(c3)OCO4)ccnc2O1 (centres undefined)	x	4	10	x	x	x	x	x	x
CC(C)c1nnc(NC(=O)c2nc(S(=O)(=O)Cc3ccccc3)ncc2Cl)s1	1	35*	26*	23	x	22*	20	19	29*	ABHD5-PLIN5 conf=85*;HNF4 split-luc=68*;NOD2 RIPK2 conf=37*;BLA counter-2=24*
CNC(=O)c1nnsc1S(=O)c1ccc(Cl)cc1 (centres undefined)	6	67*	57*	2	7	46*	51*	4	97*	ABHD5-PLIN5 conf=85*;HNF4 split-luc=104*;NOD2 RIPK2 conf=54*;BLA counter-2=28*
CC[C@@]1(C(=O)OC)N[C@H](CN(C)C(=O)c2ccc(C(C)(C)C)cc2)[C@@H]2C(=O)N(Cc3ccccc3)C(=O)[C@@H]21	5	7	-2	20	x	-1	x	x	x
CN=c1scc(-c2ccccc2Br)n1/N=C/c1ccc[nH]1	2	x	x	x	11	x	x	x	x
COc1ccc(CNn2c(-c3cccs3)nc3ccccc3c2=O)cc1OC	7	0	-12	-10	-1	22*	1	1	12*
O=Nc1c(O)n(Cc2cccc(Cl)c2)c2ccccc12	2	-6	20	6	4	26*	18	16	14*
CN(C(=O)c1cccc(NC(=O)Cc2cccc(NC(=O)C3CCN(C(=O)C4CCCCC4)CC3)c2)c1)C1CC1	x	7	0	-4	x	9	x	x	x
Cc1ccc(CNC(=O)c2cc3c(=O)n4ccccc4nc3n(CC3CCCO3)c2=N)cc1 (centres undefined)	4	6	-25	-4	-12	-10	x	x	x
COc1ccc(-c2cc(C(=O)NC3CCCCC3)no2)cc1OC	1	3	58*	-6	x	-20	x	x	x	NOD2 RIPK2 conf=6;BLA counter-2=2
COc1cccc(NC(=O)c2nc(SC)ncc2Cl)c1	6	-2	-6	-4	x	0	x	x	x
CCCOc1ccc(/C=C/C(=O)Nc2ccc([N+](=O)[O-])cc2)cc1	2	-2	-6	9	6	5	x	x	x
CC(C)C[C@H]1CN(CCCC[C@H]2CNC(=O)C(=O)N2CCc2ccc(O)cc2)C(=O)C(=O)N1Cc1ccccc1	x	2	-28	x	x	x	x	x	x
O=C1NC[C@@H](CCCCN2C[C@H](Cc3ccc(O)cc3)N(CCc3ccc(O)cc3)C(=O)C2=O)N(Cc2ccccc2)C1=O	x	2	-7	x	x	x	x	x	x
O=C1C=CC(=O)N1c1ccccc1N1C(=O)C=CC1=O	x	30*	-4	9	x	46*	66*	38	99*	ABHD5-PLIN5 conf=64*;HNF4 split-luc=109*
COc1ccc(S(=O)(=O)Nc2cccc3c2O[C@H](CN(C)Cc2ccncc2)[C@@H](C)CN([C@H](C)CO)C3=O)cc1	1	24*	-6	0	x	-8	x	x	x	ABHD5-PLIN5 conf=3;HNF4 split-luc=0
CN(c1ccccc1)S(=O)(=O)c1ccc(NC(=O)c2nc(S(C)(=O)=O)ncc2Cl)cc1	2	78*	100*	90*	x	58*	52*	33	103*	ABHD5-PLIN5 conf=91*;HNF4 split-luc=106*;NOD2 RIPK2 conf=93*;BLA counter-2=51*
COc1ccc(NS(=O)(=O)c2cccc(C(=O)N3CCN(S(=O)(=O)c4ccccc4)CC3)c2)cc1	x	-13	8	7	x	3	x	x	x
CC(C)N1CCC(C)(C(=O)Nc2ccccc2Oc2ccccc2)C1 (centres undefined)	x	-5	0	x	x	x	x	x	x
COc1cc(/C=C/C(=O)c2ccc3c(c2)OCO3)cc(Cl)c1O	2	0	11	21	x	22*	16	20	3
CCN(C[C@H]1N[C@@](CC)(C(=O)OC)[C@H]2C(=O)N(Cc3ccccc3)C(=O)[C@@H]12)C(=O)c1ccc(C(C)(C)C)cc1	4	-4	8	15	x	45*	-7	-2	52*
CC(=O)C1CCC2C3CCC4=CC(=O)CC[C@]4(C)[C@@]3(F)C(O)C[C@]12C (some centres undefined)	0	-1	-8	-15	x	6	x	x	x
SMILES	NTR1 ag	ABHD5 PLIN5 PPI	NOD2 RIPK2 PPI	B2AR ag	TLR4 MyD88 comp	TLR9-MyD88 block	TLR9-MyD88 cf	BLA counter-1	TLR9 CHO tox	others
CCOC(=O)Nc1ccc2c(c1)N(C(=O)CCN(CC)CC)c1ccccc1S2=O (centres undefined)	16	23*	31*	-1	x	2	x	x	x	ABHD5-PLIN5 conf=21;HNF4 split-luc=78*;NOD2 RIPK2 conf=13;BLA counter-2=1
CCOC(=O)Nc1ccc2c(c1)N(C(=O)CCN(CC)CC)c1ccccc1CC2	0	0	-8	-8	x	-4	x	x	x
COc1ccc(S(=O)(=O)N2CCNC(=O)C2)cc1Br	1	9	6	7	14	22*	-3	0	2
O=S(=O)(Nc1cccnc1)c1cccc(C(F)(F)F)c1	0	2	-1	6	-1	-6	x	x	x
O=C(NCc1ccncc1)[C@@H]1CCCN1C(=O)[C@H]1CCCN1C(=O)c1cccc(Cl)c1	x	6	4	x	x	x	x	x	x
O=C(c1ccccc1)c1ccccc1N1C(=O)C=CC1=O	-2	44*	70*	-16	x	33*	26*	5	96*	ABHD5-PLIN5 conf=45*;HNF4 split-luc=105*;NOD2 RIPK2 conf=69*;BLA counter-2=16*
O=C(O)c1ccccc1C(=O)Nc1ccccc1	-1	-8	1	3	13	-4	x	x	x
CN(C)c1ccc(/C=C/c2ccc3ccccc3n2)cc1	x	9	46*	-54	x	28*	38*	53*	53*	NOD2 RIPK2 conf=58*;BLA counter-2=71*
CCS(=O)(=O)c1ncc(Cl)c(C(=O)Nc2ccc(S(=O)(=O)N3CCC(C)CC3)cc2)n1	28	73*	96*	24	x	58*	49*	43	99*	ABHD5-PLIN5 conf=99*;HNF4 split-luc=103*;NOD2 RIPK2 conf=96*;BLA counter-2=48*
O=c1c(Cl)c(Cl)cnn1Cc1nnc(-c2ccccc2Br)o1	18	15	27*	11	11	21*	29*	14	101*	NOD2 RIPK2 conf=46*;BLA counter-2=11*

High-throughput results as filed in PubChem.
